Assay results: PubChem BioAssay (NCI)
Compounds without any hit were thinned out: in the full panel of roughly 83,000, 20% have a hit.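 Single-concentration screen, 48 h exposure, 96-well plates. Endpoint: percent growth. Below 10 = active.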 A number with no mark means an inactive call. Active and inactive are the calls of the source.

System: MDA-MB-468 breast
Assay: NCI-60 one-dose screen, 48 h (100 = growth as untreated, 0 = no growth, -100 = all killed)
Conditions: 10 µM unless noted

Q: With `COc1ccc(-n2c(=O)sc3c(Cl)nc(C)nc32)c(OC)c1` as the molecule, how does the growth read?
A: 57.8%

Q: How did the growth turn out when `CCN1CCN(CC(=O)Nc2nc3ccc(NCc4ccc(C)cc4)cc3s2)CC1` was run?
A: 68.2%

Q: How did the growth turn out when `C=C(C)[C@@H]1CC[C@]2(C(=O)NNC(=O)c3cccnc3)CC[C@]3(C)[C@H](CC[C@@H]4[C@@]5(C)CCCNC(C)(C)[C@@H]5CC[C@]43C)[C@@H]12` was run?
A: 79.8%

Q: With `C=CC(=O)NCc1cccc(Nc2ncc(Br)c(NCCCNC(=O)C3CCC3)n2)c1` as the molecule, how does the growth read?
A: -80.4% (active)

Q: Which growth does the source give for `CCN1C(=O)N(CC)C2C1NN=c1s/c(=C3\C(=O)N(C(C)C)c4ccccc43)c(=O)n12` (stereo not given) here?
A: 16.5%

Q: With `CCN(CC)c1ccc2cc(C(Nc3ccc(C)cc3)c3nnnn3C(C)(C)C)c(=O)oc2c1` (stereo not given) as the molecule, how does the growth read?
A: 105%

Q: For `Nc1nc(N)c2c(n1)NC(c1sc(Cl)nc1Cl)CC(c1ccc3c(c1)OCO3)=N2` (stereo not given), which growth is on record?
A: -13.3% (active)

Q: `CC(=O)C1CCCCC1` was tested. Which growth did it give?
A: 102%

Q: How did the growth turn out when `COc1ccc(/C=c2/c(=O)[nH]c3nc4sc(C)c(C)c4c(=O)n23)cc1` was run?
A: 83.1%

Q: For `COc1cccc2c(=O)c3c(sc12)c(N1CCNCC1)nc1ccccc13`, which growth is on record?
A: 50.2%

Q: Which growth does the source give for `CCCCCCNC(=O)Oc1ccc(/C(=C(/C)c2ccccc2)c2ccc(OCCN3CCCCCC3)cc2)cc1` here?
A: 9.72% (active)

Q: With `Cc1ccccc1NC(=O)NC(CC(N)=O)c1ccc2c(c1)nc(-c1cccc(Oc3ccc(C(C)(C)C)cc3)c1)n2CCCN1CCCCC1C` (stereo not given) as the molecule, how does the growth read?
A: -78.8% (active)

Q: Which growth does the source give for `O=C(Nc1ccc(Cl)cc1)Nc1ccc(Cl)c(C(F)(F)F)c1` here?
A: 10.3%

Q: Which growth does the source give for `Cc1ccc(O)c(C(=O)c2ccccc2)c1` here?
A: 103%

Q: For `Cc1cc2cc3cc(C)c(N)cc3[n+](C)c2cc1N`, which growth is on record?
A: -28.8% (active)

Q: `CCOC(=O)c1c(C(F)(F)F)n([O-])c2ccc(OC)cc2[n+]1=O` was tested. Which growth did it give?
A: -22.2% (active)

Q: `O=C(CCc1nnc(Cn2cnc3nc[nH]c3c2=O)o1)c1nc2ncccc2[nH]1` was tested. Which growth did it give?
A: 102%

Q: `CC(Sc1nc2sc3c(c2c(=O)n1-c1ccc(Cl)cc1)CCCC3)C(=O)Nc1nc(-c2ccc(Br)cc2)cs1` (stereo not given) was tested. Which growth did it give?
A: 105%

Q: Which growth does the source give for `CC(=O)NC(CCC(=O)c1ccccc1)C(=O)O` (stereo not given) here?
A: 93.6%

Q: How did the growth turn out when `Nc1cc(N)c(N)cc1N` was run?
A: 84.7%

Q: `CCN(CC)c1ccc(/C=N/NC(=O)c2ccc(NS(C)(=O)=O)cc2)cc1` was tested. Which growth did it give?
A: 20.2%

Q: How did the growth turn out when `CC(=O)c1c(OCC#N)ccc2c(C)cc(=O)oc12` was run?
A: 93.2%

Q: `Cc1[nH]n(C(=O)c2ccncc2)c(=O)c1N=Nc1ccc(S(=O)(=O)Nc2ccncn2)cc1` was tested. Which growth did it give?
A: 103%

Q: Which growth does the source give for `Cc1cc(NCc2cc(Nc3ccnc4cc(Cl)ccc34)ccc2F)nc(N2CCCC2)n1` here?
A: -35.4% (active)

Q: `O=C(CCCN1CCC(O)(c2ccc(Br)cc2)CC1)c1ccc(F)cc1` was tested. Which growth did it give?
A: 49.2%

Q: For `Cc1nn(-c2ccc(Br)cc2)c2nc3c(nc12)C(=O)C(=O)c1ccccc1-3`, which growth is on record?
A: 95.1%

Q: How did the growth turn out when `CCOC(=O)c1ccc(C(C)(C)C)cc1` was run?
A: 107%

Q: Which growth does the source give for `CC(C)(C)n1cc(-c2ccnc(NCCNS(=O)(=O)c3ccccc3)c2)c(-c2cccc(O)c2)n1` here?
A: 11.1%

Q: How did the growth turn out when `C=CCN1C(=O)c2ccccc2C1=O` was run?
A: 107%

Q: `Clc1ccc(C2=NN=C3C(Cc4ccccc4)=Nc4ccccc4N3C2)cc1` was tested. Which growth did it give?
A: 84.7%

Q: How did the growth turn out when `CC(=O)O[C@H]1C[C@@]2(C)[C@@H](C[C@@H](O)[C@H]3[C@@]4(C)CC[C@H](N5CCCC5)[C@@H](C)[C@@H]4CC[C@@]32C)/C1=C(\CCC=C(C)C)C(=O)O` was run?
A: 94.6%

Q: For `COc1cccc(COc2ccc(/C=C3/C(=O)Nc4cc(Cl)ccc43)cc2)c1`, which growth is on record?
A: 85.1%

Q: For `NC(=S)N/N=C/c1ccc(OC(=O)COc2ccc(Cl)cc2)cn1`, which growth is on record?
A: 24.6%

Q: How did the growth turn out when `NC(=O)CN1CCN(c2ccccc2Cl)CC1` was run?
A: 108%

Q: For `COc1cc(NC(=O)Nc2cnc(Nc3ccc(N4CCOCC4)cc3)nc2Oc2ccc(F)cc2)cc(OC)c1`, which growth is on record?
A: 95.5%

Q: Which growth does the source give for `O=C(CC(=O)Nc1cccc(C(=O)O)c1)Nc1cccc(C(=O)O)c1` here?
A: 108%

Q: How did the growth turn out when `O=C(Nc1ccc(Cl)cc1)c1cc2c(cc1O)[nH]c1ccccc12` was run?
A: -17.6% (active)

Q: With `CCCCCCCCCCSC(=N)N` (tested in a mixture with another compound) as the molecule, how does the growth read?
A: -9.42% (active)

Q: `O=C(NCCOCCOCCNc1cccc2c1C(=O)N(C1CCCNC1=O)C2=O)c1cc2c(o1)C(=O)c1ccccc1C2=O` (stereo not given) was tested. Which growth did it give?
A: -36.6% (active)

Q: How did the growth turn out when `O=S(=O)(NCCNc1nccc(-c2c(-c3cccc(F)c3)nc3occn23)n1)c1cccc2ccccc12` was run?
A: 35.2%
